From PubChem
DAX1 inh: blocks DAX1 repression of SF-1 activated StAR promoter | HEK293T StAR-luciferase reporter, SF-1/DAX-1 repression relief | inhibition, % at 6.8 µM | AID 652010 | hit rate 1.1% among 370,000;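 active = inhibition above the mean over all tested compounds plus 3 SD, cut at about 3.6% in these data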;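 note: higher inhibition means more luminescence from relief of DAX-1 repression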
ssDAF12 agonist: activates DAF-12 receptor from parasite S. stercoralis; HEK293 ssDAF-12/GRIP1 lit1-tk-luc reporter, luminescence; % of 3 µM dafachronic acid response; activation, % at 6.8 µM; hit rate 1% among 370,000; AID 652126;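 active = activation above the mean over all tested compounds plus 3 SD, cut at about 0.9% in these data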
hcDAF12 agonist: H. contortus DAF-12 activation, primary screen | hit rate 1.4% among 370,000 | AID 652067 | activation, % at 6.8 µM | HEK293 hcDAF-12 lit1-tk-luc reporter, luminescence; 0% DMSO, 100% Δ7-dafachronic acid;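 active = activation above the mean of all tested compounds plus 3 SD, cut at about 5.5% in these data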
SMARCA2 activ: SMARCA2 function activation, primary screen. AID 652017. hit rate 1% among 370,000. MG213 cells, MMTV-luciferase reporter, dexamethasone, overnight. activation, % at 9.1 µM; in the data active = activation above about 7.8%
hgDAF-12 ag: activates the H. glycines DAF-12 receptor ligand-binding domain | HEK293 GAL4-hgDAF12 UAS-luciferase reporter, agonist luminescence; normalized to butyrate control | activation, % at 6.8 µM | hit rate 1.8% among 370,000 | AID 687014;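 active = activation above a cutoff set at the mean of all screened compounds plus 3 SD, cut at about 10% in these data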
SMARCA2 conf: SMARCA2 activation, confirmation screen. shares compounds with SMARCA2 activ. MG213 cells, MMTV-luciferase with dexamethasone, luminescence, overnight; MG213 cells expressing E1A, Rb sequestered; DMSO wells 0%, reference activator 100%. activation, % at 9.1 µM. hit rate 30% among 3,500;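 active = activation above its plate's cutoff, the mean activation of tested wells plus 3 SD, cut at about 7.9% in these data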
GAL4-VP16 Luc: GAL4-VP16 reporter activation counter-screen; HEK293 GAL4-VP16 pG5luc reporter, luciferase luminescence; scaled: DMSO wells 0%, SAHA wells 100%; shares compounds with SMARCA2 activ; hit rate 41% among 3,500; activation, % at 9.1 µM;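 active = activation above the solvent-only control well mean plus 3 SD, averaged across control plates, cut at about 5.2% in these data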
Each line names hits and unclear results; the compound was inactive in the other large screens (follow-up assays come after a bar, where shown). In the library only some 4.2% were active in any assay of this set; here they are far more common.

Clc1ccc2nc(-c3cccc(Br)c3)c(Cc3ccsc3)n2c1	SMARCA2 activ 8.9 | SMARCA2 conf inactive | GAL4-VP16 Luc inactive
COc1cc(N2CCC(O)CC2)ccc1Nc1cc(Nc2ccccc2S(=O)(=O)C(C)C)c2cc[nH]c2n1	none
Cc1cccc(NC(=O)N2CCC(N(C)CCC(C)C)CC2)c1	none
CC(C)C[C@H](NC1(C(=O)NC2CCCCC2)CCOCC1)C(=O)NCC(c1ccccc1)c1ccccc1	none (no result: DAX1 inh, SMARCA2 activ)
Cc1cc(C(=O)CSc2nnc(N)s2)c(C)n1Cc1ccco1	SMARCA2 activ 12 | SMARCA2 conf inactive | GAL4-VP16 Luc inactive
CCN(CC)C(=S)SSC(=S)N(CC)CC	SMARCA2 activ 9.2 | SMARCA2 conf inactive | GAL4-VP16 Luc 7.0
CC(C)C(=O)N[C@H]1[C@H](O)CCC[C@]12C(=O)N(Cc1ccccc1)c1ccccc12	none
COC(=O)[C@]12CCCCC=C1N(Cc1ccccc1)C(=O)[C@H](CC(=O)N1CCOCC1)C2	none
COC(=O)/C(=C1/Oc2cc(C)oc(=O)c2S1)C(F)(F)F	SMARCA2 activ 9.1 | SMARCA2 conf inactive | GAL4-VP16 Luc inactive
CCOc1ccc(NC(=O)C2Cc3ccccc3CN2S(=O)(=O)CC)cc1 (stereo unspecified)	SMARCA2 activ 10 | SMARCA2 conf inactive | GAL4-VP16 Luc inactive
Cc1cc(C)c2c(n1)sc1c(N3CCN(CCO)CC3)ncnc12	SMARCA2 activ 8.5 | SMARCA2 conf inactive | GAL4-VP16 Luc inactive
Cc1cccc(CCNC(=O)c2cc3ccccn3n2)c1	none
COC(=O)[C@]12C[C@H](CC(=O)NCCC(C)C)C(=O)N(Cc3ccco3)C1=C[C@H](C(C)(C)C)O[C@@H]2C	none
Cc1ccc(NC(=O)c2ccc(OC(=O)c3cc4ccccc4o3)cc2)cc1	SMARCA2 activ 9.1 | SMARCA2 conf inactive | GAL4-VP16 Luc 14
Cc1nnc(SCC(=O)N2CCOCC2)s1	none
Cc1ccccc1CCN(C(=O)CN1C(=O)c2ccccc2S1(=O)=O)C(C(=O)NCC1CCCO1)c1ccncc1 (stereo unspecified)	SMARCA2 activ 9.0 | SMARCA2 conf inactive | GAL4-VP16 Luc inactive
COc1ccc(C(=O)Nc2cccc(C)c2)cc1	DAX1 inh 4.0, SMARCA2 activ 9.6, hgDAF-12 ag 11 | SMARCA2 conf 13 | GAL4-VP16 Luc 8.4
Cc1ccc(CCN=c2c([N+](=O)[O-])nn(-c3ccccc3)n2O)cc1	none
Cn1c(CNC(=O)c2ccc(F)cc2)nc2ccccc21	none
CN(C)c1ccc(/C=C(/C#N)C(=O)Nc2nc3c(s2)CCN(Cc2ccccc2)C3)cc1	SMARCA2 activ 8.9 | SMARCA2 conf inactive | GAL4-VP16 Luc 6.9
CN(C)c1ccc(Cl)c(NC(N)=S)c1	SMARCA2 activ 8.2 | SMARCA2 conf inactive | GAL4-VP16 Luc inactive
CCc1ccc2[nH]c(=O)c(CN(CCN(CC)CC)C(=O)Nc3ccccc3OC)cc2c1	SMARCA2 activ 9.0 | SMARCA2 conf inactive | GAL4-VP16 Luc inactive
O=CNc1cc(-c2ccoc2)cn2c(-c3ccc(F)cc3)cnc12	none
O=c1cc(-c2ccccc2)oc2cccc(O)c12	none
CCCCNC(=O)C1(C(=O)C2CC2)CC(c2ccccc2C(F)(F)F)=NO1 (stereo unspecified)	none
CN1C(=O)c2cc(NC(=O)c3ccccc3)ccc2OC[C@H]2O[C@@H](CC(=O)NCC3CC3)CC[C@@H]21	none
Cc1ccccc1-c1nc2ccccc2[nH]1	none
C[C@H]1[C@@H](OC(=O)NC2CCCCC2)CC[C@@]23CCCN2C(=O)CCC[C@@H]13	none (no result: DAX1 inh, SMARCA2 activ)
O=C(c1cc2ccccc2o1)N1CCN(C/C=C/c2ccccc2)CC1	none
Cc1ccc(C)c2c1CCC(=Cc1ccccc1[N+](=O)[O-])C2=O	none
COc1ccc(NC(=O)c2onc(C)c2Cl)cc1	ssDAF12 agonist 0.9, SMARCA2 activ 10 | SMARCA2 conf inactive | GAL4-VP16 Luc 7.0
Cc1cc(-c2cccc([N+](=O)[O-])c2)nc2ccccc12	none
C=CCn1c(COc2ccccc2)nnc1SCC(=O)c1ccc(-c2ccccc2)cc1	none
CN1C(=O)c2cc(NC(=O)Cc3cccs3)ccc2OC[C@@H]2O[C@@H](CC(=O)N[C@H]3CCN(Cc4ccccc4)C3)CC[C@@H]21	none
Cc1ccc(S(=O)(=O)N2[C@@H](CO)CO[C@H]2CC(=O)OCc2ccccc2)cc1	none
O=c1oc(-c2ccc(O)c(O)c2)cc2cccc(O)c12	ssDAF12 agonist 2.6, hcDAF12 agonist 6.9, SMARCA2 activ 8.5 | SMARCA2 conf 8.1 | GAL4-VP16 Luc 13
Cc1noc(/C=C/Nc2ccc(F)cc2F)c1[N+](=O)[O-]	SMARCA2 activ 8.0, hgDAF-12 ag 12 | SMARCA2 conf inactive | GAL4-VP16 Luc 10
Cc1noc(C)c1NC(=O)N(C)C[C@@H]1OCc2cn(nn2)CCCC(=O)N([C@@H](C)CO)C[C@H]1C	none
COc1ccc(CNC2CCC23CCC(C)CC3)cc1 (stereo unspecified)	none (no result: DAX1 inh, SMARCA2 activ)
O=C(Cc1csc(Nc2nc(=S)[nH]c3ccccc23)n1)NCCCN1CCN(c2ccccc2F)CC1	SMARCA2 activ 15 | SMARCA2 conf 9.6 | GAL4-VP16 Luc inactive
COC(=O)C1CN(CC(C)C)CCS(=O)(=O)N1Cc1ccc(C(F)(F)F)cc1 (stereo unspecified)	none
CN1CCN(Cc2nc3ccccc3c(=O)n2Cc2nc(-c3ccc([N+](=O)[O-])cc3)cs2)CC1	SMARCA2 activ 17 | SMARCA2 conf 44 | GAL4-VP16 Luc inactive
C=COCCNC(=O)Nc1ccc(Cl)c(Cl)c1	SMARCA2 activ 8.2 | SMARCA2 conf inactive | GAL4-VP16 Luc inactive
Cc1cccc(NC(=O)c2ccccn2)c1C	SMARCA2 activ 8.3 | SMARCA2 conf 13 | GAL4-VP16 Luc 8.4
COc1cccc(C2(c3cccc(OC)c3)CC2C(=O)Nc2cccc3ccccc23)c1 (stereo unspecified)	SMARCA2 activ 9.6 | SMARCA2 conf inactive | GAL4-VP16 Luc inactive
COc1cccc(/C=N/N2CCOCC2)c1O	SMARCA2 activ 10 | SMARCA2 conf inactive | GAL4-VP16 Luc inactive
O=C(CSc1nnc(-c2ccccc2)n1-c1ccc(Cl)cc1)c1ccccc1Br	none
Cc1cccc(Cc2cnc(NC(=O)c3ccc(C)o3)s2)c1	SMARCA2 activ 11 | SMARCA2 conf inactive | GAL4-VP16 Luc inactive
COc1ccc(NC(=O)c2ccc3[nH]c(C)c(C)c3c2)cc1	SMARCA2 activ 18 | SMARCA2 conf 9.5 | GAL4-VP16 Luc inactive
COc1ccc(CC(=O)O/N=C(\N)c2ccccn2)cc1	SMARCA2 activ 8.0 | SMARCA2 conf inactive | GAL4-VP16 Luc 6.4
O=C(Oc1ccccc1C(=O)N1CCOCC1)c1ccccc1	SMARCA2 activ 8.0 | SMARCA2 conf inactive | GAL4-VP16 Luc inactive
COC(=O)C[C@@H]1CC[C@H]2[C@H](COc3ccc(NC(=O)C4CCC4)cc3C(=O)N2C)O1	none
COc1ccc(-c2nc3nc(C)c(Cc4ccccc4)c(=O)n3[nH]2)cc1	SMARCA2 activ 8.1 | SMARCA2 conf inactive | GAL4-VP16 Luc inactive
